Reference: PubChem BioAssay (EPA / NIEHS)
Records with an inconclusive call do not appear. Active and inactive are the calls of the source. How the source made its calls, unless noted: active means hit-call score of the fitted dose curve at least 0.9, where 1 is the maximum; inactive means score below 0.9.

Legend:
[1] = BSK_BT_PBMCCytotoxicity: PBMC Cytotoxicity Assessment in the BioMAP Diversity Plus: BT Assay (AID 2284225); details: primary human B cells with PBMC;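 further: PBMC viability measured by Alamar Blue dye reduction fluorescence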
How it was run: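 Viability by Alamar Blue reduction (6 h, ex/em 546/580 nm) after 90 h culture of SEB/TSST-1-activated PBMC (20 ng/mL each) given compound 1 h before activation. DMSO served as baseline for curve fitting.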

[2] = read-out: Secreted IgG (sIgG), gene 3500; assay: BSK_BT_sIgG: BioMAP Diversity Plus: BT Assay for Secreted IgG (sIgG) Biomarker Activity (AID 2284226); details: primary human B cells with PBMC
How it was run: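 ELISA quantitation of secreted IgG from human B cells co-cultured with PBMC, sampled 24 h post-dosing. Values fitted relative to DMSO vehicle as baseline, positive fitting direction.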

[3] = BSK_BT_Bcell_Proliferation: Viability Assessment in the BioMAP Diversity Plus: BT Assay for B cell Proliferation (AID 2284227); details: primary human B cells with PBMC
How it was run: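 Read-out is absorbance at 560 nm from sulforhodamine B staining of total protein, reflecting relative cell numbers in a human B cell and PBMC co-culture after 72 h of chemical exposure. Values were referenced to DMSO.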

[4] = read-out: Interleukin 6 (IL6), IL6 (gene 3569); assay: BSK_BT_xIL6: BioMAP Diversity Plus: BT Assay for Interleukin 6 (IL6) Biomarker Activity (AID 2284228); details: primary human B cells with PBMC
How it was run: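 IL-6 secretion measured (Luminex xMAP) in human primary B cell + PBMC co-culture at 24 h of chemical exposure; DMSO served as negative control and activity baseline, with curves fitted for increase.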

[5] = read-out: Interleukin 17A (IL17A), IL17A (gene 3605); assay: BSK_BT_xIL17A: BioMAP Diversity Plus: BT Assay for Interleukin 17A (IL17A) Biomarker Activity (AID 2284229); details: primary human B cells with PBMC
How it was run: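 Human primary B cells plus PBMC, treated 24 h with chemicals; supernatant IL-17A quantified on Luminex xMAP beads. Gain of signal over DMSO control scored as activity.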

[6] = read-out: Tumor necrosis factor (Homo sapiens) (UniProt P01375); assay: BSK_BT_xTNFa: BioMAP Diversity Plus: BT Assay for Tumor necrosis factor alpha (TNF-alpha) Biomarker Activity (AID 2284230); details: primary human B cells with PBMC
How it was run: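 Human primary co-culture of B cells and peripheral blood mononuclear cells; TNF-alpha in supernatant, 24 h post-dose, Luminex multiplex; DMSO = baseline.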

[7] = read-out: Vascular cell adhesion molecule 1 (VCAM1), VCAM1 (gene 7412); assay: BSK_MyoF_VCAM1: BioMAP Diversity Plus: MyoF Assay for Vascular cell adhesion molecule 1 (VCAM1) Biomarker Activity (AID 2284231); details: primary human lung fibroblasts
How it was run: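 VCAM-1 levels, lung fibroblasts, ELISA, 24 h exposure, increase scored relative to DMSO.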

[8] = CCTE_Mundy_HCI_Cortical_Synap_Neur_Matur_NeuriteSpotCountPerNeuriteLength: CCTE's Synaptogenesis and Neurite Maturation Assay in rat cortical cells for Neurite Spot Count per Neurite Length, Mundy Lab (AID 2284210)
How it was run: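 Read-out: synaptophysin puncta counted along MAP2-stained neurites, normalised to neurite length, by automated high-content imaging. Rat cortical cells; AraC DIV 5; chemical dosing DIV 7; termination DIV 12. DMSO baseline.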

[9] = CCTE_Mundy_HCI_Cortical_Synap_Neur_Matur_BPCount: CCTE's Synaptogenesis and Neurite Maturation Assay in rat cortical cells for Branch Point Count, Mundy Lab (AID 2284211)
How it was run: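 HCI read-out of branch points from MAP2/synaptophysin/Hoechst immunofluorescence; rat cortical cultures, AraC DIV 5, dosing DIV 7, fixed DIV 12; fit in positive direction vs DMSO baseline.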

[10] = CCTE_Mundy_HCI_Cortical_NOG_NeuriteCount: CCTE's Neurite Outgrowth Assay in rat cortical cells for Neurite Count, Mundy Lab (AID 2284212);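 further: cells fixed about two days after chemical exposure began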
How it was run: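 Rat cortical primary cells; compound added 2 h post-plating, 1/10 dilution of working solution. Anti-betaIII-tubulin/AF488 ICC; ArrayScan neurite count vs DMSO.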

[11] = CCTE_Mundy_HCI_Cortical_NOG_NeuriteLength: CCTE's Neurite Outgrowth Assay in rat cortical cells for Neurite Length, Mundy Lab (AID 2284213)
How it was run: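 First, rat primary cortical cells were plated and, 2 h later, given test chemical as a 1/10 dilution. Finally, βIII-tubulin immunostaining enabled automated imaging of neurite length.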

[12] = CCTE_Mundy_HCI_Cortical_Synap_Neur_Matur_NeuriteLength: CCTE's Synaptogenesis and Neurite Maturation Assay in rat cortical cells for Neurite Length, Mundy Lab (AID 2284214)
How it was run: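 Neurite length quantified by automated high-content imaging of MAP2, synaptophysin and Hoechst staining. Rat cortical cells received chemical from DIV 7 to DIV 12 […], glial growth arrested by AraC at DIV 5; DMSO baseline.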

[13] = CCTE_Mundy_HCI_Cortical_Synap_Neur_Matur_NeuriteSpotCountPerNeuron: CCTE's Synaptogenesis and Neurite Maturation Assay in rat cortical cells for Neurite Spot Count per Neuron Count, Mundy Lab (AID 2284215)
How it was run: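 Developing rat cortical neurons, with glia suppressed by AraC, are exposed to chemicals from DIV 7 to DIV 12. Automated fluorescence imaging of MAP2-labelled neurites and synaptophysin puncta yields a count per neuron, normalised against DMSO wells.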

[14] = CCTE_Mundy_HCI_Cortical_Synap_Neur_Matur_SynapseCount: CCTE's Synaptogenesis and Neurite Maturation Assay in rat cortical cells for Synapse Count, Mundy Lab (AID 2284218)
How it was run: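 High-content imaging of synaptophysin puncta per MAP2-positive neuron (Hoechst nuclei) in rat cortical cells exposed DIV 7–12 after glial arrest with AraC at DIV 5; decrease relative to DMSO scored.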

[15] = CCTE_Mundy_HCI_Cortical_Synap_Neur_Matur_NeuriteCount: CCTE's Synaptogenesis and Neurite Maturation Assay in rat cortical cells for Neurite Count, Mundy Lab (AID 2284222)
How it was run: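 Primary rat cortical cells were plated, treated with AraC at DIV 5, then exposed to chemicals from DIV 7 through DIV 12. After fixation and immunostaining for MAP2 and synaptophysin, imaging quantified neurites, with DMSO as the negative control.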

[16] = CCTE_Mundy_HCI_Cortical_Synap_Neur_Matur_CellBodySpotCount: CCTE's Synaptogenesis and Neurite Maturation Assay in rat cortical cells for Cell Body Spot Count, Mundy Lab (AID 2284223)
How it was run: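 Chemicals were applied to AraC-treated rat primary cortical cells at DIV 7 and measured at DIV 12. Fixed cells were labelled for MAP2, synaptophysin and nuclei, and high-content imaging gave cell body synaptophysin spot counts per neuron relative to DMSO.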

[17] = CCTE_Mundy_HCI_hNP1_Pro_ResponderAvgInten: CCTE's Proliferation Assay in human neuroprogenitor cells, Mundy Lab (AID 2284224; active means hit-call score of the fitted dose curve at least 0.9, where 1 is the maximum;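 further: human neural progenitor cells hNP1 derived from WA09 embryonic stem cells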)
How it was run: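 Proliferation read as average intensity of BrdU-positive cells, imaged at 26.25 h post-dosing: chemical exposure started after 40–44 h culture, BrdU during final 4 h, paraformaldehyde fixation. Positive-direction fit relative to DMSO.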

[18] = UKN4_HCS_LUHMES_cell_viability: Viability Assessment in the University of Konstanz (UKN) Leist Lab Neurite Outgrowth Assay in human LUHMES cells (UKN4) (AID 2284232)
How it was run: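 Viability was read by high-content imaging of calcein-AM/H-33342-stained cells after 24 h toxicant exposure, staining included. Cells: human LUHMES on day 2 of dopaminergic differentiation, dosed shortly after attachment; DMSO baseline, bidirectional curve fitting.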

[19] = UKN2_HCS_IMR90_cell_viability: Viability Assessment in the University of Konstanz (UKN) Leist Lab Neural Crest Cell Migration Assay in human induced IMR90 Pluripotent Stem Cells (UKN2) (AID 2284233);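 further: cells exposed to compound for 24 h after a 24 h migration phase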
How it was run: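 Viability read as calcein-AM fluorescence by high-content imaging, Hoechst co-stain, 30 min. Human iPSC (IMR90) neural crest cells had migrated 24 h into stopper-defined gaps before 24 h chemical exposure. Fitted bidirectionally relative to DMSO.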

[20] = TAMU_PeakParms_SingleDonor1434_Chronotropy: Texas A&M University (TAMU) 1.5-hr Human Induced Pluripotent Stem Cell (iPSC)-derived Cardiomyocytes Calcium (Ca+2) Flux Assay for Cardiotoxicity: Chronotropy (changes in peak frequency) (AID 2284217); details: actives raise or lower the signal
How it was run: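 iPSC-CMs, donor 1434; 4 conc (0.2–100 uM), 0.5% v/v DMSO, 90 min, 37C/5% CO2; Ca2+ flux fluorescence → peak.freq.avg; peak.freq.avg = 0 dropped; bidirectional fit vs DMSO; EC05 POD.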

Measured: AC50

Chain of Tumor necrosis factor (Homo sapiens) (P01375 whole entry, looked up): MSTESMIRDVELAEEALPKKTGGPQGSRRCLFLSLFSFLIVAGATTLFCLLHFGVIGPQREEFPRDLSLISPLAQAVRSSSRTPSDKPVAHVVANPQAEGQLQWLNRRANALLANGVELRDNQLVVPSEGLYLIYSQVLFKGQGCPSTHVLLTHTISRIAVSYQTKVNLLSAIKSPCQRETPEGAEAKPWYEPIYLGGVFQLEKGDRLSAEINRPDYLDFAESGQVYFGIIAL

CC1=CC(C)C(C=O)C(C)C1 (stereo unspecified) (tested in a mixture with another compound)
inactive: [1] | [2] | [3] | [4] | [5] | [6] | [7]

CC(=O)CCC=C(C)CCC=C(C)C
inactive: [1] | [4] | [5] | [6] | [7]
active: [2] 20 µM | [3] 31.7 µM

Nc1ccc(N)c([N+](=O)[O-])c1
inactive: [2] | [3] | [4] | [5] | [6] | [7]

C=C(C)C(=O)OCCC(F)(F)C(F)(F)C(F)(F)C(F)(F)C(F)(F)C(F)(F)C(F)(F)C(F)(F)F
inactive: [1] | [2] | [3] | [4] | [5] | [6] | [7]

CCOC(=O)CCCCCCCCC(=O)OCC
inactive: [1] | [2] | [3] | [4] | [5] | [6] | [7]

C=C(F)C(=O)OC(C(F)(F)F)C(F)(F)F
inactive: [1] | [2] | [3] | [4] | [5] | [6] | [7]

CCC(=O)OCC=Cc1ccccc1
inactive: [1] | [2] | [3] | [4] | [5] | [6] | [7]

N[C@@H](CCC(=O)O)C(=O)O
inactive: [8] | [9] | [10] | [11] | [12] | [13] | [14] | [15] | [16]

CC(C)Cc1ccc(C(C)C(=O)O)cc1 (stereo unspecified)
inactive: [8] | [9] | [10] | [11] | [12] | [13] | [14] | [15] | [16] | [17] | [1] | [2] | [3] | [4] | [5] | [6] | [7] | [18] | [19]

O=C1OC2(c3ccc(O)cc3Oc3cc(O)ccc32)c2ccccc21
active: [2] 35.5 µM
inactive: [1] | [3] | [4] | [5] | [6] | [7]

CCCCC(CC)COC(=O)COc1ccc(Cl)cc1C (stereo unspecified)
inactive: [10] | [11] | [19]
active: [8] 24.2 µM | [9] 15.7 µM | [12] 14.1 µM | [13] 16.3 µM | [14] 16.4 µM | [15] 17.1 µM | [16] 25 µM

NC(=O)c1c(Cl)cccc1Cl
inactive: [1] | [2] | [3] | [4] | [5] | [6] | [7]

N#CCCNCCC#N
inactive: [8] | [9] | [10] | [11] | [12] | [13] | [20] | [14] | [15] | [16]

CC=CC(=O)C1=C(C)C=CCC1(C)C
inactive: [1] | [2] | [3] | [4] | [5] | [6] | [7]

CCCCCCCC1CCCC1=O (stereo unspecified)
active: [2] 2.5 µM
inactive: [1] | [3] | [4] | [5] | [6] | [7]

CC(=O)OCC=C(C)CCC=C(C)CCC=C(C)C
inactive: [7]
active: [1] 33.2 µM | [2] 20 µM | [3] 37.9 µM | [4] 30.7 µM | [5] 20 µM | [6] 36.5 µM
